From PubChem BioAssay AID489025 (Southern Research Specialized Biocontainment Screening …, 2010)
Hit rate of the full screen: of about 2,300 compounds, about 790 (34%) were called active. How the calls were made is not given here. This is one part of the list. Where a call stands in place of a potency, no number is given. Potency and affinity values are given separately.

Assay: THP-1 cell cytotoxicity, dose response, cytotoxicity control for non-replicating M. tuberculosis project (AID 489025)
Conditions: THP-1 cell viability; series mostly up to 40 µM

| SMILES | outcome |
| --- | --- |
| O=C(NCc1ccco1)c1nc2ccccc2s1 | inactive |
| O=Cc1c(NCc2ccco2)nc2ccccn2c1=O | inactive |
| O=C(c1nnc(-c2ccc(Cl)cc2)o1)C1CCCC1 | inactive |
| CC1(c2nnc(Cc3ccccc3)o2)CC(c2ccccc2[N+](=O)[O-])=NO1 (stereo not drawn) | inactive |
| O=C(CCNc1cccc(F)c1)c1cccc([N+](=O)[O-])c1 | inactive |
| COC(=O)c1cccc(NC(=O)COc2cccc([N+](=O)[O-])c2)c1 | inactive |
| CCc1nnc(N/N=C/c2ccc(-c3ccc([N+](=O)[O-])cc3)o2)n1N | inactive |
| CCCCCCCC(=O)N/N=C/c1ccc([N+](=O)[O-])o1 | inactive |
| CC1Cc2ccccc2N1C(=O)COC(=O)c1ccc(Cl)nc1 (stereo not drawn) | inactive |
| O=C(COC(=O)c1ccc(Br)o1)NCCCc1ccccc1 | inactive |
| COC(=O)CCSCc1cn2cc(Cl)ccc2n1 | inactive |
| CCC1CCc2sc(C(=O)NNC(=O)c3ccncc3)cc2C1 (stereo not drawn) | inactive |
| Cc1ccc(NCCC(=O)c2cccs2)cc1C | inactive |
| COc1ccc(N=N/C(=C\O)C(=O)c2cccs2)cc1 | inactive |
| Sc1oc(-c2ccccc2)cc1C=Nc1ccccc1 | inactive |
| CCOC(=O)COc1ccc(C2CC(C)=NN2c2ccccc2)cc1 (stereo not drawn) | inactive |
| COc1ccc(C2=NOC(COC(=O)c3ccc4ccccc4n3)C2)cc1 (stereo not drawn) | inactive |
| CCCCOc1ccc(NC(=O)CN2CCN(Cc3ccccc3)CC2)cc1 | inactive |
| O=C(COC(=O)C1CC2C=CC1C2)Nc1ccccc1 (stereo not drawn) | inactive |
| Cc1cc(C)n2[nH]c(=O)c(N=Nc3cccc(C(F)(F)F)c3)c2n1 | inactive |

| SMILES | outcome |
| --- | --- |
| CCOC(=O)/C=C1\Nc2ccccc2OC1=O | inactive |
| Clc1ccc(OCCCCN2CCc3ccccc3C2)cc1 | inactive |
| Cn1c(SCCOc2cccc(Cl)c2)nnc1-c1ccncc1 | inactive |
| O=C(COC(=O)CCc1c[nH]c2ccccc12)Nc1cc([N+](=O)[O-])ccc1Cl | inactive |
| O=C(CCCSc1nc2ccccc2s1)NCc1ccco1 | inactive |
| c1ccc(Cn2c(SCCN3CCOCC3)nnc2-c2cccnc2)cc1 | inactive |
| COc1ccc(CN=C2NN=C(c3ccc(Cl)cc3)CS2)cc1 | inactive |
| O=C(O)c1ccc(CN2C(=O)CSC2=S)cc1 | inactive |
| O=C(O)CCCCCN1C(=O)CSC1=S | inactive |
| CCOc1ccc(OCC(=O)Nc2nccs2)cc1 | inactive |
| COc1ccc(NC(=O)Nc2ccc(O)c3ccccc23)cc1 | inactive |
| CCOc1ccc2ccccc2c1/C=N/NC(=O)c1ccncc1 | inactive |
| O=C(CCSc1ccc(Cl)cc1)Nc1cccnc1 | inactive |
| COc1ccc(C(=O)OCn2nnc3ccccc3c2=O)cc1 | inactive |
| Cc1ccc(C(=O)N/N=C/c2cccc3ccccc23)cn1 | inactive |
| CCOC(=O)C1CCN(CCCSc2ccc(Cl)cc2)CC1 | inactive |
| C/C(=N\NC(=O)c1cccc(Cl)c1)C1C(=O)c2ccccc2C1=O | inactive |
| O=C(CCc1ccccc1)NC1C2CC3CC(C2)CC1C3 (stereo not drawn) | inactive |
| C/C(=N\NC(=O)c1ccncc1)c1cc2ccccc2oc1=O | inactive |
| C/C(=N/NC(=O)c1cccc(C)c1)c1c(O)cc(C)oc1=O | inactive |

| SMILES | outcome |
| --- | --- |
| Cc1ccccc1C(=O)NN1CC(C(=O)OCc2ccc(Cl)c(Cl)c2)CC1=O (stereo not drawn) | inactive |
| CSc1ccccc1C(=O)NCc1ccc(S(N)(=O)=O)cc1 | inactive |
| O=C(COc1ccc(Cl)cc1)OCC(=O)N1CCCc2ccccc21 | inactive |
| CNC(=O)c1[nH]cnc1C(=O)Nc1ccc(Cl)cc1 | inactive |
| O=C(Nc1cccnc1)c1cc(Cl)ccc1Cl | inactive |
| CN1/C(=C\C(=O)COC(=O)C2COc3ccccc3O2)C(C)(C)c2ccccc21 (stereo not drawn) | inactive |
| CN1/C(=C\C(=O)COC(=O)c2ccc([N+](=O)[O-])o2)C(C)(C)c2ccccc21 | inactive |
| O=C(OCc1ccc(Cl)c(Cl)c1)c1ccccn1 | inactive |
| CC(C)c1ccc(OCC(=O)NNC(=O)c2cnccn2)cc1 | inactive |
| O=C(OCC(=O)C12CC3CC(CC(C3)C1)C2)c1ccccn1 | inactive |
| O=C(Oc1cccnc1)c1ccc(Cl)c(Cl)c1 | inactive |
| NNC(=O)CNC(=O)C12CC3CC(CC(C3)C1)C2 | inactive |
| O=C(NCc1ccc(F)cc1)c1cnccn1 | inactive |
| Nc1c(C(=O)NC2CCCCC2)nsc1C(=O)OCC(=O)NC1CCCCC1 | inactive |
| COC(=O)COc1ccc(S(=O)(=O)NCc2ccc3c(c2)OCO3)cc1 | inactive |
| COC(=O)CCCC(=O)N1CCCC(C(=O)c2ccc(-c3ccccc3)cc2)C1 (stereo not drawn) | inactive |
| N#Cc1ccc(CSc2nnc(-c3cccnc3)o2)cc1 | inactive |
| O=C(COC(=O)CCC(=O)c1ccc(F)cc1)Nc1ccccc1 | inactive |
